High-throughput results: PubChem, National Center for Advancing Translational Sciences (NCATS)
MCF10A rereplic = induces DNA re-replication in MCF 10a normal breast cells; AID 624296; 350,000 compounds, 2.9% hits; MCF 10A DNA re-replication, Hoechst nuclear intensity, 48 h; Potency, µM (doses to about 46.1 µM), inactives show at the highest dose activity, positive = re-replication, hits mostly activators; note: potency is the fitted concentration of half-maximal effect; % of control where 0% means no effect; nearly all actives have a fitted effect of over 50% in size
VP16 counter = Gal4-VP16 reporter inhibition counter-screen. AID 2546. Potency, µM (titrated, usually from 53.6 µM), inactives show at the highest dose activity, negative = inhibition, most hits filed as inhibitors. Drosophila S2 Gal4-VP16 UAS-luciferase, luminescence, 20 h. 310,000 compounds, 3.5% hits;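 note: Gal4-VP16 expression switched on by copper sulfate through the metallothionein promoter; potency is the fitted concentration of half-maximal effect; % is set by controls: 0 for no effect and ±100 for the full control effect; nearly all actives have a fitted effect of over 50% in size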
RORg inh = blocks mouse ROR gamma transcriptional activity. Potency, µM (doses to about 53.6 µM), without a hit: at the top dose activity change, negative = inhibition, hits mostly inhibitors. Drosophila S2 Gal4-RORgamma UAS-luciferase reporter, 20 h. 310,000 compounds, 5.4% hits. P51450; note: potency is the fitted concentration of half-maximal effect; % is set by controls: 0 for no effect and ±100 for the full control effect; nearly all actives have a fitted effect of over 60% in size
Target sequence (P51450 whole entry, looked up, the tested form may be a part): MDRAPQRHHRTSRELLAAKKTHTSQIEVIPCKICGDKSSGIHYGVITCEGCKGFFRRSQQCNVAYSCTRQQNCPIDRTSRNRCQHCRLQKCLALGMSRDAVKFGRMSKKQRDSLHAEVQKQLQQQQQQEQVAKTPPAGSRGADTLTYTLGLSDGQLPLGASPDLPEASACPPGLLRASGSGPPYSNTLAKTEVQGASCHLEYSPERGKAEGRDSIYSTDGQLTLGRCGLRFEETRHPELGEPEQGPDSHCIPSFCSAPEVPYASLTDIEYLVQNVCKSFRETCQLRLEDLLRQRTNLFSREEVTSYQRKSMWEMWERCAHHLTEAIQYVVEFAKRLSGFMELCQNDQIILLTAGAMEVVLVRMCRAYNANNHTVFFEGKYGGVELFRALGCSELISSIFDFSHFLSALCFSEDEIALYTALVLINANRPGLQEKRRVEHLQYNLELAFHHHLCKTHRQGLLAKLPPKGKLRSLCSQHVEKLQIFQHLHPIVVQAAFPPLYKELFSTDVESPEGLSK
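Compounds are pin-transferred onto Drosophila Schneider cells expressing a copper-inducible Gal4–ROR gamma transactivation domain fusion. After 1 hr, copper sulfate is added to 700 uM final; luciferase is read 20 hr later.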
IL1B secr inh = blocks inflammasome-driven IL-1 beta release; THP-1 LPS/ATP IL-1B secretion, AlphaLISA, 16 h; hits give low values; activity change, % at 57.5 µM; 360,000 compounds, 4.7% hits; in the data active = activity change below about -50%; inconclusive = mostly about -30% to -49%; note: % is set by controls: 0 for no effect and ±100 for the full control effect
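THP-1 cells pretreated 1 hr with compounds (up to 57.5 uM final), then stimulated with LPS (250 ng/mL final) plus ATP (1.25 mM final); secreted IL-1B measured by AlphaLISA after 16 hr, decreased signal indicating inhibition.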
SW480 rerep = induces DNA re-replication in SW480 colon adenocarcinoma cells. 340,000 compounds, 1.8% hits. SW480 DNA re-replication, Hoechst DNA content imaging, 48 h. Potency, µM (doses to about 46.1 µM), without a hit: at the highest dose re-replication activation, actives largely listed as activators; note: potency is the fitted concentration of half-maximal effect; % of control where 0% means no effect; nearly all actives have a fitted effect of over 55% in size
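Image-based read-out: total Hoechst fluorescence of nuclei (405 nm excitation, 500-530 nm emission), with hits raising the fraction of high-intensity nuclei. SW480 colon cells incubated 48 hr with compounds at 37 C.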
Starred values were filed as active, the others as inactive; ? = inconclusive; nt = no result given; [ ] = another dose, or the depositor's remark. A selection: hits, their analogues and other compounds. The true share with any hit is near 11%. Unless noted, calls come from the whole dose curve; as a rule, active = well fitted curve in the direction sought with a large enough effect; inconclusive = small, poorly fitted or top-dose-only effect, or another doubt; inactive = no such curve, though single readings can be large; an effect the other way counts as inactive or inconclusive.

SMILES | MCF10A rereplic | VP16 counter | RORg inh | IL1B secr inh | SW480 rerep
CNC[C@H](Cc1ccccc1)NC[C@@H](Cc1cccc2ccccc12)NCCc1ccc(C)cc1 | ? | ? | ? | -106.5* | ?
COc1cccc(C(C(=O)NC2CCCC2)N2CCN(c3ncccc3C#N)CC2)c1OC (centres undefined) | nt | nt | nt | -11.7 | nt
O=c1cc(CN(Cc2ccccc2)Cc2ccccc2)c2ccccc2o1 | nt | nt | nt | 11.7 | nt
OCCN(CCO)c1cc2c3ccccc3ccc2c2ccccc12 | ? | nt | nt | -65.2* | ?
CCCN1C(=O)/C(=C/c2ccc(N3CCOCC3)cc2)NC1=S | 15.3% | 7.94µM* | 3.98µM* | 21.9 | 2.4%
Oc1ccc(Br)cc1-c1nc2cnccn2c1NC1CCCC1 | ? | ? | 22.4µM* | -92.7* | ?
CCCCc1cc(C(=O)Cc2ccccn2)c(O)cc1O | 17.0% | -1.4% | 14.6% | 44.9 | -30.6%
CC(Nc1nc(=S)nc(Nc2ccc(F)cc2)[nH]1)c1ccccc1 (centres undefined) | 2.8% | ? | ? | 16.0 | 25.9%
CN(Cc1ccc(Cl)cc1Cl)C(=O)C1CC(=O)N(Cc2ccco2)C1 (centres undefined) | nt | nt | nt | -4.6 | nt
CCn1nc(NC(C)=O)c2cc3cccc(C)c3nc21 | 2.6% | -2.1% | -1.2% | 2.5 | 122.6%
NC(=O)c1cc(-c2ccccc2)nc(N2CCCCCC2)n1 | ? | -14.7% | -6.4% | -16.5 | 9.2%
O=C1NC[C@H](c2ccccc2)OC(=O)[C@H](Cc2ccc(F)cc2)CC/C=C/C[C@@H]1CC(=O)N(CCO)Cc1ccccc1 | ? | nt | nt | 0.0 | 9.5%
CC(=O)c1ccc(NC(=O)CN2C(=O)CCC2=O)cc1 | 4.8% | 1.0% | 3.3% | -1.5 | -1.1%
CCOC(=O)C1C(C(=O)OC)=C(c2ccc(F)cc2)c2ccc(OC)cc2N1S(=O)(=O)C(F)(F)F (centres undefined) | nt | -3.2%[40.7 µM] | 28.6%[40.7 µM] | nt | nt
CCN(CC)c1ccc(NC(=O)C2CCCC2)cc1 | -3.6% | 25.0% | -37.8%[1.91 µM] | -11.6 | 4.9%
CN(C)CCCNc1nc2cc(-c3cnn(C)c3)sc2c(=O)n1C | nt | nt | nt | 7.4 | nt
Cn1c(-c2cc(Br)ccc2O)n[nH]c1=S | ? | ? | ? | ? | 16.8%
N#C/C(=C(/O)c1ccc(C(=O)c2ccccc2)cc1)c1nc2ccccc2[nH]1 | 22.3% | 14.4% | 4.8% | 1.3 | 23.1µM*
COC(=O)Cc1ccc(NC(=S)N2CCN(C)CC2)cc1 | -10.8% | -6.0%[10 µM] | ? | -0.4 | -18.5%
COc1cc2[nH]c3c(N4CCN(c5ccccn5)CC4)ncnc3c2cc1OC | ? | 17.8µM* | ? | -29.0 | -0.8%
O=C(Nc1ccc(N2CCN(C(=O)c3ccc(Cl)cc3)CC2)cc1)c1ccc(Br)o1 | ? | 4.5% | 35.7% | -69.0* | 2.9%
Cc1cc(CSC(=N)N)c(CSC(=N)N)cc1C | 19.6% | 0.0% | -6.3% | -6.8 | -3.6%
FC(F)(F)c1cnc(N/N=C/c2ccncc2)c(Cl)c1 | -0.2% | ? | 12.6µM* | -6.4 | -5.8%
CCCCCC(=O)CC[C@@H]1[C@@H](C/C=C\CCCC(=O)O)[C@@H](O)C[C@H]1O | nt | -15.2% | 1.6% | nt | nt
O=C(N/N=C/c1c(O)ccc2ccccc12)c1cccnc1 | ? | 12.6µM* | 10µM* | 195.0 | 0.82µM*
SMILES | MCF10A rereplic | VP16 counter | RORg inh | IL1B secr inh | SW480 rerep
CC(C)(C)OC(=O)CNC(=O)c1nc[nH]c1C(=O)NCc1ccccc1 | -4.8% | ? | 7.08µM* | 19.1 | -3.9%
O=C(COC(=O)c1ccc(F)cc1Cl)NC(=O)NC1CCCC1 | -1.8% | nt | nt | -8.2 | 0.5%
CCOC(=O)C1CCCN(C(=O)Cn2ncc3c([nH]c4ccc(C)cc43)c2=O)C1 (centres undefined) | 1.5% | -17.2% | -1.6% | -14.6 | -5.6%
Cc1cccc(NC(=S)NCc2ccco2)n1 | -9.4% | 4.47µM* | 1.26µM* | 30.7 | 4.5%
CN1CCN(C(c2ccccc2)c2ccc(Cl)cc2)CC1 (centres undefined) | -25.1% | nt | nt | -61.3* | ?
O=C(Nc1ccccc1N1CCN(C(=O)c2ccc(Cl)cc2)CC1)c1ccc([N+](=O)[O-])o1 | ? | ? | -100.4% | -76.2* | 16.4µM*
COc1ccc(-n2cc(-c3ccccc3)c3c(NCCOCCO)ncnc32)cc1 | -16.4% | -13.1% | -12.4% | -18.7 | -0.5%
